Assay results published in PubChem BioAssay (EPA / NIEHS).
Records with an inconclusive call do not appear. The source made the active and inactive calls. Rule for the calls, unless noted: active = hit-call score of the fitted dose curve at least 0.9, where 1 is the maximum; inactive = score below 0.9.

Columns and labels:
[1] = ATG_TCF_b_cat_CIS: Attagene CIS-FACTORIAL HepG2 Assay for human T-Cell-Factor with beta-catenin (TCF/b-cat) (AID 2282965); conditions: HepG2 TCF/beta-catenin cis-reporter transcription, actives raise or lower the signal
Procedure, shortened: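 HepG2 cells transiently transfected with multiple cis-promoter-regulated reporter transcription units, so endogenous transcription factor activity is measured. Reporter mRNA read 24 hours after dosing by RT-PCR, fluorescent labelling and capillary electrophoresis; bidirectional fitting against DMSO.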

[2] = ATG_TAL_CIS: Attagene CIS-FACTORIAL HepG2 Assay for human TAL Basal Promoter (AID 2282966); conditions: HepG2 Attagene cis-factorial TAL promoter reporter; actives raise or lower the signal;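 note: background control endpoint measuring basal TAL promoter reporter mRNA not a specific factor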
Procedure, shortened: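 HepG2, transient MRTU transfection, 24 h compound exposure; RNA → oligo(dT) RT → PCR → 6-FAM primer extension → HpaI digest → CE fluorescence. Bidirectional curve fit vs DMSO. Background-control readout.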

[3] = ATG_TGFb_CIS: Attagene CIS-FACTORIAL HepG2 Assay for human Transforming Growth Factor (TGF) (AID 2282967); conditions: HepG2 Attagene CIS TGFb reporter, mRNA transcription; actives raise or lower the signal
Procedure, shortened: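 Readout: fluorescently labeled reporter cDNA fragments resolved by capillary electrophoresis after RT-PCR. Transfected HepG2 cells dosed for 24 h; endogenous TF activity at TGFB1-linked cis element; gain or loss fitted relative to DMSO.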

[4] = ATG_VDRE_CIS: Attagene CIS-FACTORIAL HepG2 Assay for human Vitamin D Receptor Element (VDRE) (AID 2282968); conditions: HepG2 VDRE cis-reporter transcription, actives raise or lower the signal
Procedure, shortened: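 Steps: transfect HepG2 with multiple reporter transcription units; dose chemicals 24 h; isolate RNA; RT-PCR; label with 6-FAM primer extension; HpaI digest; capillary electrophoresis. Curves fitted both directions against DMSO.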

[5] = target: Nuclear receptor subfamily 1 group I member 3 (Homo sapiens) (UniProt Q14994); test: ATG_CAR_TRANS: Attagene TRANS-FACTORIAL HepG2 Assay for human Constitutive Androstane Receptor (CAR) (AID 2282969; active = hit-call score of the fitted dose curve at least 0.9, where 1 is the maximum;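 note: activators raise reporter mRNA above DMSO so AC50 marks induction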); conditions: HepG2 Attagene TRANS-FACTORIAL CAR reporter
Procedure, shortened: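 Steps: transient transfection of HepG2 with multiple GAL4-UAS reporter units; 24 h compound incubation; RNA isolation, RT-PCR, 6-FAM primer extension, HpaI digest; capillary electrophoresis. Gain-of-signal relative to DMSO negative control.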

[6] = target: Estrogen receptor (Homo sapiens) (UniProt P03372); test: ATG_ERa_TRANS: Attagene TRANS-FACTORIAL HepG2 Assay for human Estrogen Receptor alpha (ERa) (AID 2282970; active = hit-call score of the fitted dose curve at least 0.9, where 1 is the maximum); conditions: HepG2 Attagene TRANS ERa GAL4 reporter, mRNA
Procedure, shortened: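 Reporter mRNA induction after 24 hours, detected by fluorescent RT-PCR and capillary electrophoresis, gives the read-out. Cells are HepG2 transiently transfected with GAL4-UAS reporter transcription units responding to chimeric NR-Gal4. Activity is taken as gain of signal over DMSO baseline.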

[7] = target: X-box-binding protein 1 (Homo sapiens) (UniProt P17861); test: ATG_Xbp1_CIS: Attagene CIS-FACTORIAL HepG2 Assay for human X-box Binding Protein 1 (XBP1) (AID 2282972); conditions: HepG2 XBP1 cis-element reporter, Attagene multiplex; actives raise or lower the signal
Procedure, shortened: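 Changes in reporter transcript abundance, read by RT-PCR and capillary electrophoresis, reflect endogenous transcription factor activity. Transfected HepG2 cells received compound for 24 hours; DMSO defined baseline for bidirectional analysis.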

[8] = ATG_M_19_TRANS: Attagene TRANS-FACTORIAL HepG2 Assay for M19 Transcription Factor (Internal Marker) (AID 2282974; active = hit-call score of the fitted dose curve at least 0.9, where 1 is the maximum); conditions: HepG2 Attagene TRANS-FACTORIAL M19 internal marker reporter
Procedure, shortened: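 Measured here: internal-marker reporter transcript from HepG2 cells transfected with MRTUs, harvested at 24 h. cDNA PCR products were 6-FAM labelled by primer extension, cut with HpaI for 2 h at 37 C, and resolved by CE.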

[9] = ATG_GAL4_TRANS: Attagene TRANS-FACTORIAL HepG2 Assay for GAL4 (Internal Marker) (AID 2282976; active = hit-call score of the fitted dose curve at least 0.9, where 1 is the maximum); conditions: HepG2 Attagene TRANS GAL4 internal marker reporter
Procedure, shortened: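 RT-PCR/capillary electrophoresis readout of reporter mRNA. HepG2, transient MRTU transfection (GAL4-UAS reporters), 24 h compound exposure. Background-control endpoint, positive direction vs DMSO baseline.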

[10] = target: Steroid hormone receptor ERR1 (Homo sapiens) (UniProt P11474); test: ATG_ERRa_TRANS: Attagene TRANS-FACTORIAL HepG2 Assay for human Estrogen-Related Receptor alpha (ERRa) (AID 2282971; active = hit-call score of the fitted dose curve at least 0.9, where 1 is the maximum); conditions: HepG2 Attagene TRANS reporter, ERRa transactivation
Procedure, shortened: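 Transfected HepG2, 24 h dosing, ERRa-Gal4 chimera driving GAL4-UAS reporter. Readout: reporter mRNA via RT-PCR plus capillary electrophoresis (fluorescence). Positive direction vs DMSO control.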

Chain of Steroid hormone receptor ERR1 (Homo sapiens) (P11474 whole entry, looked up, the tested form may be a part): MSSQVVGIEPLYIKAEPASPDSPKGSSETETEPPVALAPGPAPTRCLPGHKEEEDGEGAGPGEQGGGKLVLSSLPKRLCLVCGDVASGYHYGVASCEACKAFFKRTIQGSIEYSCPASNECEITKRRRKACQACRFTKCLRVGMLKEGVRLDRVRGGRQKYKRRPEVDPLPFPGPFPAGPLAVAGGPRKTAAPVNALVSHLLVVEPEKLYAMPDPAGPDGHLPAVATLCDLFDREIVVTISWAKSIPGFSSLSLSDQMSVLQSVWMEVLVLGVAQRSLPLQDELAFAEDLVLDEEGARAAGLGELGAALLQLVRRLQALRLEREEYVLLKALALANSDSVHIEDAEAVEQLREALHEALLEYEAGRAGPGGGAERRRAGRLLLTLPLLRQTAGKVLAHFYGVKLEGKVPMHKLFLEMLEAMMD
Chain of Estrogen receptor (Homo sapiens) (P03372 whole entry, looked up, the tested form may be a part): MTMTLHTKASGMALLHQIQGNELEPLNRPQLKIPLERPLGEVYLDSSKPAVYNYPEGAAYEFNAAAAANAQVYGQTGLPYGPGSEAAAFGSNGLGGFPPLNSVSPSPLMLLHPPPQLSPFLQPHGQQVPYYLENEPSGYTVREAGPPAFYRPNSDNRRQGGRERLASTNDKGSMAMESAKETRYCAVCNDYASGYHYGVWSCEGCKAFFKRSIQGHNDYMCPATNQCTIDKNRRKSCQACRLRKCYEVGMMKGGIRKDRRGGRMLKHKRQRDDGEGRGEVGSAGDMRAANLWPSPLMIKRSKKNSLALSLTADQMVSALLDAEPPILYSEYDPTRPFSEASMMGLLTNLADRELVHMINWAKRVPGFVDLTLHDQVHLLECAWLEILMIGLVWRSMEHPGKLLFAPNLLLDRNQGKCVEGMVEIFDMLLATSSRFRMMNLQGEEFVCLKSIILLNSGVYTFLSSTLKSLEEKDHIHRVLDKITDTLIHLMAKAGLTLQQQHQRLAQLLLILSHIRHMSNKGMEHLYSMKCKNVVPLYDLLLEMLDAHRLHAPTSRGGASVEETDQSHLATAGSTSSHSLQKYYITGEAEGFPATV
Chain of X-box-binding protein 1 (Homo sapiens) (P17861 whole entry, looked up): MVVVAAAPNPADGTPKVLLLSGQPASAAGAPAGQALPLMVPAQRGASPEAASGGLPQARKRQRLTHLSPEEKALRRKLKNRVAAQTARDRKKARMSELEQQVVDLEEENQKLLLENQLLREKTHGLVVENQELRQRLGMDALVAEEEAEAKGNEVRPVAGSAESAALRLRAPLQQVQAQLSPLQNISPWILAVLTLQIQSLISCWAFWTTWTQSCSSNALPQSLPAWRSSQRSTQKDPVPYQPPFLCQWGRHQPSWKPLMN
Chain of Nuclear receptor subfamily 1 group I member 3 (Homo sapiens) (Q14994 whole entry, looked up, the tested form may be a part): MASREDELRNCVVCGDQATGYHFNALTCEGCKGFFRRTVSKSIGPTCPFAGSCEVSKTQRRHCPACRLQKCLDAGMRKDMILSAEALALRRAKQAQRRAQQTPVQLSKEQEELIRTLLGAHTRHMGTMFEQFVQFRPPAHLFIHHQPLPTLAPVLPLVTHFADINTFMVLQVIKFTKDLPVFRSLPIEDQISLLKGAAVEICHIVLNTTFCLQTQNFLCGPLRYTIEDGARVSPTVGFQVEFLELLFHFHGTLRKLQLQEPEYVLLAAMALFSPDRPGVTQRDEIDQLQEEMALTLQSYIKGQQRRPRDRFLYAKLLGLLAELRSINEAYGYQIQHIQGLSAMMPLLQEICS

Structure (SMILES) | outcome [1] | outcome [2] | outcome [3] | outcome [4] | outcome [5] | outcome [6] | outcome [7] | outcome [8] | outcome [9] | outcome [10] | AC50 [6] | AC50 [4] | AC50 [7] | AC50 [1] | AC50 [3]
CC(=O)OC1CCCCC1C(C)(C)C (centres undefined) | inactive | inactive | inactive | inactive | inactive | inactive | inactive | inactive | inactive |  |  |  |  |  | 
CCCCOCC(C)O (centres undefined) | inactive | inactive | inactive | inactive | inactive | inactive | inactive |  |  |  |  |  |  |  | 
CC/C=C\CCOC(=O)c1ccccc1O | inactive | inactive | inactive | inactive | inactive | inactive | inactive |  | inactive | inactive |  |  |  |  | 
CC(C)=CCCC(C)=CC#N | inactive | inactive | inactive | inactive | inactive | inactive | inactive |  |  |  |  |  |  |  | 
CC(C)CCOCc1ccccc1 | inactive | inactive | inactive | inactive | inactive | inactive | inactive |  | inactive | inactive |  |  |  |  | 
CC1C(C)(C)C2=C(C(=O)CCC2)C1(C)C (centres undefined) | inactive | inactive | inactive | inactive | inactive |  | inactive | inactive |  | inactive | 11.5 µM (active) |  |  |  | 
CCCCC(CC)COC(=O)/C=C/c1ccc(OC)cc1 (centres undefined) | inactive | inactive | inactive | inactive | inactive | inactive | inactive |  |  | inactive |  |  |  |  | 
CC=C(C)C=CC=C(C)C | inactive | inactive | inactive |  | inactive | inactive | inactive |  |  |  |  | 27.7 µM (active) |  |  | 
CC1CCC(=O)C1=O (centres undefined) | inactive | inactive | inactive | inactive | inactive | inactive | inactive | inactive |  |  |  |  |  |  | 
CCOC(=O)CC(=O)c1ccccc1 | inactive | inactive | inactive | inactive | inactive |  | inactive | inactive |  |  |  |  |  |  | 
CC(C)(C)C1CCC(=O)CC1 | inactive | inactive | inactive | inactive |  | inactive | inactive | inactive |  | inactive |  |  |  |  | 
CCOC(=O)c1ccc(C)cc1 | inactive | inactive | inactive | inactive |  | inactive | inactive |  |  | inactive |  |  |  |  | 
O=C1CCCCCCCCCCCN1 | inactive | inactive | inactive | inactive | inactive | inactive | inactive |  | inactive |  |  |  |  |  | 
CCOC(=O)/C=C\C(=O)OCC | inactive | inactive | inactive | inactive |  | inactive | inactive |  |  | inactive |  |  |  |  | 
O=C(O)CC(C(=O)O)S(=O)(=O)O (centres undefined) | inactive | inactive | inactive | inactive | inactive |  | inactive | inactive | inactive |  |  |  |  |  | 
COc1nccnc1CC(C)C | inactive | inactive | inactive | inactive |  | inactive | inactive |  | inactive | inactive |  |  |  |  | 
CCOC(=O)C1=NN(c2ccc(Cl)cc2Cl)C(C)(C(=O)OCC)C1 (centres undefined) | inactive | inactive | inactive | inactive |  | inactive | inactive | inactive | inactive | inactive |  |  |  |  | 
C=C(C)C(=O)OCC(O)COc1ccc(C(C)(C)c2ccc(OCC(O)COC(=O)C(=C)C)cc2)cc1 (centres undefined) | inactive | inactive | inactive |  | inactive |  |  |  | inactive |  |  | 9.75 µM (active) | 26.3 µM (active) |  | 
CCc1cccc(C)c1N(C(=O)CS(=O)(=O)O)C(C)COC (centres undefined) | inactive | inactive | inactive | inactive | inactive |  | inactive |  | inactive |  | 56.2 µM (active) |  |  |  | 
CCCCCOC(=O)CCCCC | inactive | inactive | inactive | inactive |  | inactive | inactive | inactive |  | inactive |  |  |  |  | 
COc1cc(O)c(C(=O)c2ccccc2)cc1S(=O)(=O)O | inactive | inactive | inactive | inactive | inactive | inactive | inactive |  | inactive |  |  |  |  |  | 
Cc1c(O)cccc1O | inactive | inactive | inactive | inactive | inactive |  | inactive |  | inactive |  | 46.1 µM (active) |  |  |  | 
OCCCc1ccccc1 | inactive | inactive | inactive | inactive |  | inactive | inactive | inactive |  | inactive |  |  |  |  | 
CCN1CCCC1=O | inactive | inactive | inactive | inactive | inactive |  | inactive |  |  |  |  |  |  |  | 
Cc1c(Cl)cccc1Cl | inactive | inactive | inactive | inactive | inactive | inactive | inactive | inactive | inactive |  |  |  |  |  | 
CC(C)COC(=O)CC(C(=O)OCC(C)C)S(=O)(=O)O (centres undefined) | inactive | inactive | inactive | inactive | inactive |  | inactive | inactive |  |  |  |  |  |  | 
C=CC(=O)OCC(C)OCC(C)OCC(C)OC(=O)C=C (centres undefined) |  | inactive |  |  | inactive |  | inactive |  | inactive |  |  | 6.27 µM (active) |  | 71.5 µM (active) | 143 µM (active)
COC(=O)CC(C)CCC=C(C)C (centres undefined) | inactive | inactive | inactive | inactive |  | inactive | inactive |  | inactive | inactive |  |  |  |  | 
